Compounds with a hit are over-represented: about 4.9% of the library has one in this group of screens.
CSC inhib = cancer stem cell inhibition; inhibition, % at 7.5 µM; AID 2717; cancer stem cell-like cells viability, luminescence; hit rate 1.1% among 300,000; in the data active = inhibition above about 75%; inconclusive = no clear call, values can overlap the other calls; tested in HMLE shEcad cells
PP5 inh = PP5 (human) phosphatase inhibition. AID 1987. hit rate 0.18% among 320,000. inhibition, % at 6.7 µM. purified PP5c, OMFP substrate fluorescence. P53041;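 active = inhibition above the campaign's mean inhibition across all tested compounds plus 3 SD, cut at about 9.5% in these data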
Calb FLC = affects C. albicans growth with fluconazole | C. albicans CaCi-2 (fluconazole-resistant clinical isolate) + fluconazole, Alamar Blue growth, 48 h | hit rate 0.57% among 300,000 | growth inhibition, % (concentration not given with the values) | AID 1979;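 active = growth inhibition above about 58% in most replicates, limit read from the data, passing the limit was not always enough; inconclusive = exactly half the replicates above a set limit; inactive = most replicates below a set limit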;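 note: all wells also contain fluconazole at 8 µg/ml as a sub-toxic cotreatment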
PP1 counter = PP1-alpha (human) inhibition in PP5 counter-screen; P62136; purified PP1alpha, OMFP fluorescence; inhibition, % at 6.7 µM; hit rate 0.9% among 320,000; AID 2235;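 active = inhibition above the mean inhibition of all tested compounds plus 3 SD, computed separately for each screening campaign, cut at about 15% in these data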
Mdm2 MdmX PPI = disrupts the human Mdm2-MdmX interaction; O15151+Q00987; SaOS-2 split-luciferase Mdm2/MdmX complementation, luminescence; inhibition, % at 8 µM; hit rate 3% among 330,000; AID 485346;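 active = inhibition of at least 50% at 8 µM in the primary screen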
Target sequence (O15151 whole entry, looked up): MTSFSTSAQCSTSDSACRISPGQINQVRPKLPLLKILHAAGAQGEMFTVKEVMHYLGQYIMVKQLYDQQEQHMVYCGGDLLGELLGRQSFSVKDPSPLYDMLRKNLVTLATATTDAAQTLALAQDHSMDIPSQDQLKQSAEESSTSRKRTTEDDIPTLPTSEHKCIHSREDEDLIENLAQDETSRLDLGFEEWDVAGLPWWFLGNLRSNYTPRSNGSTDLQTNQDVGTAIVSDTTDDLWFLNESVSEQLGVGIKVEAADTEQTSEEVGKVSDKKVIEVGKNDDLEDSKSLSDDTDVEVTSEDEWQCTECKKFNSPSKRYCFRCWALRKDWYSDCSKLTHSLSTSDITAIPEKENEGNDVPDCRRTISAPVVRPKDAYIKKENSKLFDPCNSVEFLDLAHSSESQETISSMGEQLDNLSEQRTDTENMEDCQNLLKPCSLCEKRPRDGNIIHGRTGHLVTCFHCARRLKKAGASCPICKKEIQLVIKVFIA
Target sequence (Q00987 whole entry, looked up): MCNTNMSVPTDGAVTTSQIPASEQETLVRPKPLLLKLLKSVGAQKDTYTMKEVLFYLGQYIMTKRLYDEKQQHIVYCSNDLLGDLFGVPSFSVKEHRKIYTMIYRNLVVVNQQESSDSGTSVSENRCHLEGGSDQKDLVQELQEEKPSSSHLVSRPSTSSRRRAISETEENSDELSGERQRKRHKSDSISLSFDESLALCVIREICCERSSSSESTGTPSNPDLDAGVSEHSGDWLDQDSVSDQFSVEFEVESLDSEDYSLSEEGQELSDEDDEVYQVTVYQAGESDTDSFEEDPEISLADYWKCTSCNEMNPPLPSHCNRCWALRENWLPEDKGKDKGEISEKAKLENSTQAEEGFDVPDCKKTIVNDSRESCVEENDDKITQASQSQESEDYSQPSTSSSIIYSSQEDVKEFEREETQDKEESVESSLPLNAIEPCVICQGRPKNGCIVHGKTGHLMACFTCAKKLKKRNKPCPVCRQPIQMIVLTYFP
Beta apoptosis = beta cell apoptosis inhibition | INS-1E cytokine-induced death, ATP luminescence, 48 h; percent of positive-control rescue, neutral wells zero | protection from apoptosis, % (test concentration not listed) | hit rate 0.8% among 300,000;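 active = Every replicate reaches about 75%, or at least half do and their mean reaches it too, limit read from the data; inconclusive = At least half of replicates reach the limit but their mean does not; inactive = Under half of replicates reach the limit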;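 note: higher means more ATP so stronger rescue from cytokine killing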
Mdm2-MdmX conf = human Mdm2/MdmX binding inhibition, confirmed; inhibition, % at 8 µM; luminescent assay; shares compounds with Mdm2 MdmX PPI; AID 489028; hit rate 55% among 10,000; in the data active = inhibition above about 40%
FLuc counter = full-length luciferase inhibition in Mdm2/MdmX counter-screen; AID 504607; hit rate 77% among 6,200; inhibition, % at 8 µM; shares compounds with Mdm2 MdmX PPI; SaOS-2 full-length luciferase counterscreen, luminescence;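 active = mean inhibition at 8 µM reaching about 37%, which flags the compound as non-specific, limit read from the data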;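 note: p53-null SaOS-2 cells with luciferase driven by a doxycycline-inducible promoter; compound on cells about two nights before reading with doxycycline added after day one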
Each line names hits and unclear results; the compound was inactive in the other large screens (follow-up assays come after a bar, where shown).

Cc1ccccc1NC(=S)NCc1ccc2[nH]c3c(c2c1)CCCC3	Mdm2 MdmX PPI 65.4 (no result: Beta apoptosis) | Mdm2-MdmX conf inactive
Cc1ccc(C(=O)Nc2ccccc2SCC2CSc3nc4ccccc4c(=O)n32)cc1 (stereo not drawn)	Mdm2 MdmX PPI 70 | Mdm2-MdmX conf 47 | FLuc counter 55
CCCC/C=C/C(NC(=O)c1ccc(C(=O)OC)cc1)c1ccccc1 (stereo not drawn)	none
COc1c(N2C[C@@H]3CCCN[C@@H]3C2)c(F)cc2c(=O)c(C(=O)O)cn(C3CC3)c12	none (no result: Calb FLC)
CCN1C(=O)[C@H]2[C@@H](c3ccc(-c4cccc(Cl)c4)c(OC)c3)N[C@@](Cc3ccccc3)(C(=O)OC)[C@H]2C1=O	Mdm2 MdmX PPI 52 | Mdm2-MdmX conf inactive | FLuc counter 54
CN(C)CCCN1c2ccccc2Sc2ccc(C(F)(F)F)cc21	none
COc1ccc2nc(N(CCN(C)C)C(=O)/C=C/c3cccs3)sc2c1	Mdm2 MdmX PPI 53.0 | Mdm2-MdmX conf inactive | FLuc counter 44.1
CC1(C)Cc2c(cnn2-c2cccc(F)c2)C(NC(=O)CN2CCCC2=O)C1 (stereo not drawn)	none
Cc1nnsc1C(=O)N1CCCC(N2CCN(c3ccc(F)cc3)CC2)C1 (stereo not drawn)	none
Cc1cc(Nc2cc(Cl)nc(Sc3ccc(NC(=O)C4CC4)cc3)n2)n[nH]1	Mdm2 MdmX PPI 69.2 | Mdm2-MdmX conf 51.2 | FLuc counter 52.5
O=C(NC1=NCCCCC1)c1cccc2ccccc12	none
Cc1ccnc2c1ccc1ccccc12	none (no result: Beta apoptosis)
N=c1c(C(=O)NC2CCCCC2)cc2c(=O)n3ccccc3nc2n1Cc1ccco1	Mdm2 MdmX PPI 55.6 (no result: CSC inhib) | Mdm2-MdmX conf 44.1 | FLuc counter inactive
COc1ccc(C(=O)NC2CCCc3c2cnn3-c2cc(F)cc(F)c2)c(OC)c1OC (stereo not drawn)	Mdm2 MdmX PPI 53 | Mdm2-MdmX conf 47 | FLuc counter 57
CCc1ccc(-n2c(SCC(=O)c3ccc4c(c3)NC(=O)CO4)nc3ccccc3c2=O)cc1	Mdm2 MdmX PPI 64.1 | Mdm2-MdmX conf inactive
CCOc1ccc(NC(=O)C(C)NC(=O)c2ccccc2Cl)cc1S(=O)(=O)N1CCCC1 (stereo not drawn)	none (no result: CSC inhib, Calb FLC)
O=C(Nc1nc(-c2ccccc2)cs1)C1CCCN(S(=O)(=O)c2ccccc2)C1 (stereo not drawn)	Mdm2 MdmX PPI 78.0 (no result: CSC inhib, Beta apoptosis) | Mdm2-MdmX conf 65.2 | FLuc counter 78.7
Cc1ccc(S(=O)(=O)N2C[C@@H]3[C@H]4CC[C@H](C4)[C@@H]3[C@@H](C)[C@H]2c2ccn(Cc3ccccc3)c2)cc1	none (no result: CSC inhib, PP5 inh, Calb FLC, PP1 counter, Beta apoptosis)
CN(C)c1ccc(Nc2ncnc3ccc(Br)cc23)cc1	Mdm2 MdmX PPI 77.9 | Mdm2-MdmX conf 68.5 | FLuc counter 37.3
O=c1nc2sc3ccccc3n2c(=O)n1-c1ccc(Cl)cc1	none
CC1CC(C)CN(C(=O)c2cc(S(=O)(=O)N3CCCCC3)ccc2Cl)C1 (stereo not drawn)	none (no result: CSC inhib)
O=C(CN1CCCC1)N/N=C/c1c(O)ccc2ccccc12	Calb FLC inconclusive, Mdm2 MdmX PPI 72 | Mdm2-MdmX conf 76 | FLuc counter 39
O=C(CCN1C(=O)/C(=C\c2ccccc2)SC1=S)N1CCCCC1	Mdm2 MdmX PPI 57 | Mdm2-MdmX conf 72 | FLuc counter 61
Cc1ccc(NC(=O)CCC(=O)NNC(=S)Nc2ccccc2)c(C)c1	none
Nc1ccc(-c2cc3ccccc3oc2=O)cc1	Mdm2 MdmX PPI 52 (no result: Beta apoptosis) | Mdm2-MdmX conf inactive | FLuc counter 45
CCOc1ccc(C2C=C(c3ccc(C)cc3)Nc3nnnn32)cc1 (stereo not drawn)	Mdm2 MdmX PPI 50 | Mdm2-MdmX conf inactive
CSC(=NC#N)N1CCN(c2ccc(Cl)cc2)CC1	none
CCC(Cc1ccccc1)NS(=O)(=O)c1ccc2c(c1)NC(=O)CO2 (stereo not drawn)	none (no result: CSC inhib, Beta apoptosis)
COc1ccc(C(=O)C(CN2CCCC2)c2ccccc2)cc1 (stereo not drawn)	CSC inhib 86, Calb FLC 80, Mdm2 MdmX PPI 99 | Mdm2-MdmX conf 64 | FLuc counter inactive
Cc1nc(Nc2ccncc2)c2oc3ccccc3c2n1	Mdm2 MdmX PPI 72.5 | Mdm2-MdmX conf 54.8 | FLuc counter 47.5
COc1ccc(/C(C)=N/NC2=NCCN2)cc1Cl	none (no result: PP5 inh, PP1 counter)
Cc1ccnc2c1ccc1cccnc12	Mdm2 MdmX PPI 84 (no result: CSC inhib, PP5 inh, Calb FLC, PP1 counter, Beta apoptosis) | Mdm2-MdmX conf 86 | FLuc counter inactive
Cc1nnsc1C(=O)N/N=C/c1ccc2ccccc2c1O	CSC inhib 78, Mdm2 MdmX PPI 63, Beta apoptosis 125 | Mdm2-MdmX conf 75 | FLuc counter inactive
COc1cc2[nH]c(=O)n(CCC(=O)N3CCc4ccccc4C3)c(=O)c2cc1OC	none
COc1ccc(NC(=O)Nc2ccon2)cc1OC	none
COc1cc(C2C(C#N)=C(N)Oc3cc(O)ccc32)cc2c1OCO2 (stereo not drawn)	Mdm2 MdmX PPI 57 | Mdm2-MdmX conf 56 | FLuc counter 59
COc1cccc2c1C(CO)N1C(C#N)C3CC(C(=O)O)C(C1C2)N3C (stereo not drawn)	Mdm2 MdmX PPI 100 (no result: Calb FLC) | Mdm2-MdmX conf 100 | FLuc counter 52
Cc1cccc(C)c1NC(=O)COc1ccc2c(C)c(Cc3ccccc3)c(=O)oc2c1C	Mdm2 MdmX PPI 97 | Mdm2-MdmX conf inactive
CCOC(=O)c1c(-c2ccc(F)cc2)csc1NC(=O)c1c(-c2ccccc2)noc1C	Mdm2 MdmX PPI 85 | Mdm2-MdmX conf 50 | FLuc counter 48
O=C(N/N=C/c1ccco1)c1cc(-c2ccccc2)nc2ccccc12	none
O=C(C1=C[C@@H](c2ccccc2)C[C@@H](OCc2ccc(CO)cc2)O1)N1CCN(Cc2ccc3c(c2)OCO3)CC1	Mdm2 MdmX PPI 52 | Mdm2-MdmX conf 48 | FLuc counter 69
Cc1ccc(Nc2nc(-c3ccc(S(=O)(=O)N4CCOCC4)cc3)cs2)cc1Cl	Mdm2 MdmX PPI 62.7 | Mdm2-MdmX conf inactive
COc1ccc(NC(=O)c2nnn(CC(=O)Nc3ccccc3OC)c2N)c(OC)c1	Mdm2 MdmX PPI 68 | Mdm2-MdmX conf inactive
N#CC1=C(N)Oc2cc3c(cc2C1c1ccc(Cl)cc1)OCO3 (stereo not drawn)	Mdm2 MdmX PPI 61 | Mdm2-MdmX conf 46 | FLuc counter 60
O=c1c2c3c(sc2ncn1/N=C/c1ccc([N+](=O)[O-])o1)CCCC3	CSC inhib 103.4, Mdm2 MdmX PPI 57.6 | Mdm2-MdmX conf 43.2 | FLuc counter 57.4
COc1ccc(NC(C)(C)c2nnnn2-c2c(C)cccc2C)cc1	none
COc1ccc(/C=C2\N=C(SC)N(c3ccccc3OC)C2=O)cc1	Mdm2 MdmX PPI 98.4 | Mdm2-MdmX conf 94.5 | FLuc counter 47.2
COc1ccc(/C(C)=N/NC(=O)c2nnn(-c3nonc3N)c2CN(C)c2ccccc2)cc1	Mdm2 MdmX PPI 50 (no result: Calb FLC) | Mdm2-MdmX conf inactive
